Pol iota inh = blocks human DNA polymerase iota activity | Q9UNA4 | Pol iota fluorescent replication assay, 10 min | Potency, µM (highest dose often 115 µM), actives largely listed as inhibitors | 390,000 compounds, 1% hits | AID 588590
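Fluorescent replication assay read twice, at 0 min and 10 min after adding 50 nM (final) substrate. Enzyme (10 nM) and compounds were first incubated 15 min at room temperature; enzyme-free buffer wells were negative controls.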
PI5P4K alpha inh = blocks human PI5P4K alpha kinase activity; max response, %; 330,000 compounds, 1.2% hits; PI5P4Kalpha enzyme, ADP-Glo luminescence, 60 min; stronger effect = lower value; active = max response of -50% or lower; inconclusive = between -30% and -50%; inactive = -30% or higher; also: value at the top dose of about 77 µM
Target sequence (P48426 whole entry, looked up): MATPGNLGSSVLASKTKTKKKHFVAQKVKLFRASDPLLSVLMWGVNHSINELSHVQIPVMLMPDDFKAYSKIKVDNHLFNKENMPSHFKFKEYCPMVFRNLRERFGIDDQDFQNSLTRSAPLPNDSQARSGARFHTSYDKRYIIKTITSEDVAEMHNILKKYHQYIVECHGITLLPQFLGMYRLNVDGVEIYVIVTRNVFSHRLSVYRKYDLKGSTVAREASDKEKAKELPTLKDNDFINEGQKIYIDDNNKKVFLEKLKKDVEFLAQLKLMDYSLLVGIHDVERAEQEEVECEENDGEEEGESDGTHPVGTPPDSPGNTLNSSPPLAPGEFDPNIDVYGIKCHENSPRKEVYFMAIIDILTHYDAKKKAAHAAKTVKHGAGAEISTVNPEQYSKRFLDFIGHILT
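Luminescence from ADP-Glo served as readout of PI5P4Kalpha activity in a qHTS format. Reaction: enzyme, substrate, compound, ATP at 5 microM final, 60 min at RT.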
Pol eta inh-1 = blocks human DNA polymerase eta activity; AID 588591; Potency, µM (titrated, usually from 114 µM), most hits filed as inhibitors; recombinant Pol eta, fluorescent DNA replication assay; 390,000 compounds, 1.2% hits; Q9Y253
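Pol eta at 10 nM preincubated with compounds 15 min at room temperature; reaction started with fluorescent substrate (50 nM final) and read kinetically at 0 and 10 min.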
Pol kappa inh-1 = blocks human DNA polymerase kappa activity. purified Pol kappa, fluorescent DNA synthesis assay, 10 min. Potency, µM (top dose mostly 107 µM), most hits filed as inhibitors. 400,000 compounds, 0.53% hits. AID 588579
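Pol kappa 10 nM + cpd, 15 min RT; start w/ substrate 50 nM final; fluorescence kinetic read, 0 and 10 min. Neg ctrl: buffer, no enzyme.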
WRN inhibitor = inhibitors of human WRN helicase. Q14191. WRN helicase unwinding, fluorescent forked duplex, kinetic. Potency, µM (doses to about 114 µM), most hits filed as inhibitors. 360,000 compounds, 0.46% hits; also: nearly all actives have a fitted effect of over 55% in size
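Primary qHTS, 1536-well format. 20 nM WRN + compound, 15 min RT; start with 100 nM forked fluorophore/quencher duplex, 2 mM ATP (final); kinetic read ex 525/em 598 nm.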
Pol beta inh = inhibitors of human DNA polymerase beta | AID 485314 | Pol beta primer extension/strand displacement, fluorescence kinetic | P06746 | 340,000 compounds, 1.3% hits | Potency, µM (series often up to 114 µM), usual class: inhibitors
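Values derive from four-parameter Hill fits of normalized kinetic data: reads at 0 and 10 min following addition of 50 nM substrate to 10 nM Pol beta preincubated 15 min with compound.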
Pol kappa inh-2 = Pol kappa (human) inhibition, cherry-pick confirmation. shares compounds with Pol eta inh-1. purified Pol-kappa, fluorescent strand-displacement substrate. Potency, µM, usual class: inhibitors. 920 compounds, 76% hits. AID 720501
Pol eta inh-2 = confirmation of human DNA polymerase eta inhibitors; Potency, µM, most hits filed as inhibitors; Pol eta primer extension, TAMRA/BHQ fluorescence, 10 min; shares compounds with Pol eta inh-1; 2,600 compounds, 64% hits; AID 720502
Numbers stand for hits; - = inactive; ? = inconclusive; . = no result given; [ ] = remark or other dose. Only some compounds are listed: those with a hit (about 2.8% of all), similar ones and a draw of the others. Unless noted, calls follow the shape of the dose curve; as a rule, active = well fitted curve in the direction sought with a large enough effect; inconclusive = small, poorly fitted or top-dose-only effect, or another doubt; inactive = no such curve, though single readings can be large; an effect the other way counts as inactive or inconclusive.

SMILES	Pol iota inh	PI5P4K alpha inh	Pol eta inh-1	Pol kappa inh-1	WRN inhibitor	Pol beta inh	Pol eta inh-2	others
O=C(CC1S/C(=N/N=C/c2ccco2)NC1=O)Nc1ccccc1 (stereo unspecified)	-	-	-	-	-	-	.
CCOc1cc(C2NC(=O)NC(C)=C2C(C)=O)cc(Cl)c1OCC(=O)O (stereo unspecified)	?	.	22µM	-	-	?	?
C=CCNc1n[nH]c(=S)s1	.	-	-	.	-	.	.
COCCNc1ccnc(-c2ccccc2C(F)(F)F)n1	.	.	.	-	.	.	.
C#CCN1C(=O)S/C(=C\c2ccc(-c3ccc(Cl)c(C(=O)O)c3)o2)C1=O	?	?	14µM	35µM	-[11.6 µM]	?	?
Cc1ccc(NC(=O)CN2CCN(C(=O)c3ccco3)CC2)cc1	-	-	-	-	-	-	.
COc1ccc(/C=C/C(=O)O)cc1S(=O)(=O)NCc1ccco1	?	-	56.2µM	-	-	?	67.5
CC(C)CC1=NN2C(=N)/C(=C\c3coc4ccccc4c3=O)C(=O)N=C2S1	?	-53	20µM	?	?	20µM	76
NCCCC[C@@H]1NC(=O)[C@H](CCC(=O)O)NC(=O)c2cc([N+](=O)[O-])cc(I)c2OCC[C@@H](C(N)=O)NC1=O	?	-	14.1µM	25.1µM	-	-	30.1
COc1ccc(/C=C2\SC(=S)N(NS(=O)(=O)c3ccc(C)cc3)C2=O)c(OC)c1	-	-75.5	?	-	-	?	21.3
COc1ccc(NC(=O)Cn2cc(S(=O)(=O)Cc3ccc(F)cc3)c3ccccc32)cc1OC	?	.	50.1µM	-	.	-	.	Pol kappa inh-2=?
N#CC1=C(SCC(=O)Nc2ccc(C(=O)O)cc2)NC(=O)CC1c1ccco1 (stereo unspecified)	25µM	?	20µM	?	-[11.6 µM]	?	60
N=C1/C(=C/c2ccc(OCc3ccccc3F)cc2)C(=O)N=C2SC(CC(=O)N3CCOCC3)=NN12	25µM	-	-	?	-	?	?
O=C(Nc1ccon1)c1nc[nH]c1C(=O)N1CCN(c2ccccc2)CC1	-	-	-	-	-	.	.
COC(=O)CSc1nc(-c2ccccc2)nc2ccc(F)cc12	-	-	-	-	-	-	.
Cc1nc(Nc2ccc(C(=O)O)cc2)nc(Nc2ccc(C(=O)O)cc2)c1[N+](=O)[O-]	44.7µM	-56.4	35.5µM	?	-[11.6 µM]	-	37.9
COc1ccc(C2=NN(C(=O)CCCC(=O)O)C(c3cn(-c4ccccc4)nc3-c3ccccc3)C2)cc1 (stereo unspecified)	20µM	-	-	?	0.3µM	?	?	Pol kappa inh-2=0.38
Cc1ccc(-n2ncc(C(=O)NC3CCCCC3)c2C2CCN(C(=O)OC(C)(C)C)CC2)cc1	-	.	-	-	.	-	.
NC(CSC1(c2ccc(Cl)cc2)c2ccccc2-c2ccccc21)C(=O)O (stereo unspecified)	?	?	?	-	-[11.6 µM]	.	?
COc1ccc(/C=C/C(=O)NC(=S)Nc2ccc(S(=O)(=O)Nc3ccc(OC)nn3)cc2)cc1	-	?	56µM	-	-	-	?
O=C1c2ccccc2CCC1CNCCc1ccc(O)cc1 (stereo unspecified)	.	.	.	-[19.4 µM]	.	.	.
Cc1nn(-c2ccccc2)c(N2CCCCC2)c1/C=N/NC(=O)c1ccncc1	-	-	?	-	-	-	.
N#Cc1ccccc1NC(=O)CN(Cc1ccccc1)Cc1ccccc1	?	-	-	-	-	-	.
O=C(CCS(=O)(=O)c1ccc(Br)cc1)Nc1ccc(Cl)c(C(F)(F)F)c1	-	.	?	-	.	-	?	Pol kappa inh-2=18.9
COc1cc(SC)ccc1C(=O)OCC(=O)N1CCN(C(C)=O)CC1	-	-	-	-	-	.	.
CCOC(=O)c1c(C)sc(-c2c(-c3cc(C)ccc3C)[nH]c3c2c(=O)[nH]c(=O)n3C)c1O	89µM	.	.	-	.	?	?
Cc1nc(Sc2ccc(Br)cc2)c(C#N)c(C)c1[N+](=O)[O-]	-	-	-	-	-	-	.
O=C(N/N=C/C=C\c1ccco1)c1ccccn1	?	-54.9	?	50.1µM	35.5µM	?	?
